Pf growth 48h = Primary qHTS for delayed death inhibitors of the malarial parasite plastid, 48 hour incubation. P. falciparum luciferase growth in erythrocytes, 48 h. Potency, µM (doses to about 28.7 µM), without a hit: at the highest dose activity change, negative = inhibition, hits mostly inhibitors. hit rate 5.9% among 310,000. AID 504832, 2011; note: % is set by controls: 0 for no effect and ±100 for the full control effect
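Cell-based growth assay: transgenic P. falciparum expressing firefly luciferase, cultured in red cells within RPMI 1640 containing 0.5% w/v Albumax, 24 mM bicarbonate and gentamycin. A drop in luciferase activity indicates inhibition.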
AmpC inh detg = qHTS Inhibitors of AmpC Beta-Lactamase (assay with detergent). AmpC hydrolysis of nitrocefin, absorbance 480 nm, 0.01% Triton. Potency, µM (titrated, usually from 114 µM), for inactives: top-dose activity change, negative = inhibition, hits mostly inhibitors. hit rate 0.041% among 370,000. AID 485294, 2010;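 note: 0% = no-compound wells and -100% = no-enzyme wells; nearly all actives have a fitted effect of over 25% in size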
Target sequence (P00811 whole entry, looked up): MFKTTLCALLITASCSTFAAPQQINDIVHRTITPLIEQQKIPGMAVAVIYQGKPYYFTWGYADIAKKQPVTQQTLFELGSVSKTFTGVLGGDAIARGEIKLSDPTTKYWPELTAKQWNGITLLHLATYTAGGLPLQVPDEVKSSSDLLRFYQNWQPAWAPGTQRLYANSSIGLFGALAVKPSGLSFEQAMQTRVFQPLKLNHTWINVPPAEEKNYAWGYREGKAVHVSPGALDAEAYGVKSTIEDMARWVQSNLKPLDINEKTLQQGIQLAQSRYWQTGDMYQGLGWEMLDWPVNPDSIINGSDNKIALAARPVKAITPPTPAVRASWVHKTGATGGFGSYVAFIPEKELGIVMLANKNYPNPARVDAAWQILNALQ
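20 mM phosphate pH 7.0 + 0.01% (detergent screen) or 0.0001% Triton X-100; 5.3 nM AmpC reagent; cpd preinc 15 min RT; nitrocefin (800 uM stock) to start; A480 q20 s × 4 min; Activity was normalised to no-enzyme and no-compound control wells.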
Sm TGR block = qHTS Assay for the Inhibitors of Schistosoma Mansoni Peroxiredoxins. Potency, µM (top dose mostly 114 µM), for the others: at the top dose activity change, negative = inhibition, most hits filed as inhibitors. purified TGR, DTNB reduction, TNB absorbance 405 nm. AID 485364, 2010. hit rate 3% among 360,000; note: % is set by controls: 0 for no effect and ±100 for the full control effect; nearly all actives have a fitted effect of over 60% in size
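First, TGR (20 nM dispensed) and NADPH were mixed with compound. Second, a 15 min room-temperature incubation followed. Third, further NADPH and then DTNB were added to start the reaction. Finally, TNB absorbance was monitored kinetically.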
AmpC no deterg = qHTS Inhibitors of AmpC Beta-Lactamase (assay without detergent); AmpC nitrocefin hydrolysis, absorbance 480 nm, 0.0001% Triton; Potency, µM (highest dose often 57.1 µM), without a hit: at the highest dose activity change, negative = inhibition, actives largely listed as inhibitors; hit rate 0.52% among 330,000;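 note: plate controls were no compound for no effect and no enzyme for full effect; nearly all actives have a fitted effect of over 20% in size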
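20 mM phosphate pH 7.0 + 0.01% (detergent screen) or 0.0001% Triton X-100; 5.3 nM AmpC reagent; cpd preinc 15 min RT; nitrocefin (800 uM stock) to start; A480 q20 s × 4 min; Activity was normalised to no-enzyme and no-compound control wells.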
Pf growth 96h = Primary qHTS for delayed death inhibitors of the malarial parasite plastid, 96 hour incubation | P. falciparum luciferase reporter growth, 96 h | Potency, µM (top dose mostly 28.7 µM), for the others: at the highest dose activity change, negative = inhibition, hits mostly inhibitors | hit rate 6.9% among 320,000 | AID 504834, 2011; note: % is set by controls: 0 for no effect and ±100 for the full control effect
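Two parasite generations (96 h, 37 C, 5% CO2) of compound exposure in infected erythrocytes (0.05% parasitemia, 2% hematocrit). Luciferase-reporter P. falciparum; decreased luminescence indicates inhibited growth, aimed at apicoplast-acting delayed death.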
SARS PLP yeast = qHTS of Yeast-based Assay for SARS-CoV PLP; S. cerevisiae expressing SARS-CoV PLpro, growth rescue; Potency, µM (titrated, usually from 32.9 µM), inactives show at the top dose activity, positive = growth rescue, usual class: activators; hit rate 0.19% among 330,000; calls by dose curve; note: 0% is about no effect; nearly all actives have a fitted effect of over 55% in size
The depositor's hits bear a star; [ ] = remark or other dose. Only some compounds are listed: those with a hit (about 12% of all), similar ones and a draw of the others. Unless noted, calls come from the whole dose curve; as a rule, active = well fitted curve in the direction sought with a large enough effect; inconclusive = small, poorly fitted or top-dose-only effect, or another doubt; inactive = no such curve, though single readings can be large; an effect the other way counts as inactive or inconclusive. Potency is the fitted concentration of half-maximal effect.

`CCN(CC(=O)NC1CCS(=O)(=O)C1)c1ccc([N+](=O)[O-])cc1C#N` (centres undefined) gave Pf growth 48h -4.4%, AmpC inh detg -0.3%, Sm TGR block -12.8%, AmpC no deterg -11.2%, Pf growth 96h inconclusive and SARS PLP yeast -0.1%.
Screening CCOc1cc(N2CCOCC2)c(OCC)cc1NC(=O)c1cc(S(=O)(=O)N2CCOCC2)ccc1C returned AmpC no deterg 281.1% and SARS PLP yeast -1.2%.
Screening Cc1cc(C)cc(-n2ccn(CC(=O)c3ccc(F)cc3)c(=O)c2=O)c1 returned AmpC inh detg 23.1% and Sm TGR block 3.0%.
Screening CCC(C)NC(=O)CSc1nc2n[nH]c(C)c2c(=N)n1-c1ccc(C)c(Cl)c1 (centres undefined) returned AmpC inh detg 8.3% and Sm TGR block -0.7%.
For CCOc1ccc(-c2cc3nc(C4CCN(C(=O)OC(C)(C)C)CC4)c(C(=O)Nc4c(C)cccc4C)cn3n2)cc1 the results were AmpC inh detg 8.1% and Sm TGR block 4.7%.
O=[N+]([O-])c1ccc(S(=O)(=O)N2CCC3(CC2)OCCN3S(=O)(=O)c2cccs2)cc1 was read as Pf growth 48h inconclusive, AmpC inh detg -15.7%, Sm TGR block -8.1%, AmpC no deterg -41.8%, Pf growth 96h inconclusive and SARS PLP yeast 5.3%.
For COc1cc(/C=C2\C(=O)N(c3ccccc3)N=C2C)ccc1Oc1ccc([N+](=O)[O-])cc1[N+](=O)[O-] the results were Pf growth 48h -17.1%, AmpC inh detg -22.2%, Sm TGR block 14.1µM*, AmpC no deterg -32.8%, Pf growth 96h 10.4µM* and SARS PLP yeast -21.2%.
For S=C(NCC1CCCO1)Nc1ccc(Cl)cc1Cl (centres undefined) the results were Pf growth 48h 76.8%, AmpC inh detg -4.3%, Sm TGR block 50.1µM*, AmpC no deterg -17.1%, Pf growth 96h inconclusive and SARS PLP yeast 19.4%.
`CCN(CCCNC(=O)CNC(=O)c1nn(-c2ccc(OC)c(OC)c2)c(=O)c2ccccc12)c1ccccc1` gave Pf growth 48h 11.7µM*, AmpC inh detg -4.1%, Sm TGR block -1.3%, AmpC no deterg 155.1%, Pf growth 96h inconclusive and SARS PLP yeast -2.4%.
For O=C(Nc1cccc2ccccc12)N1CCCN(c2c(Cl)cncc2Cl)CC1 the results were Pf growth 48h inconclusive, AmpC inh detg 2.7%, Sm TGR block 10.5%, AmpC no deterg -8.0%, Pf growth 96h 5.86µM* and SARS PLP yeast 0.3%.
Screening Cc1cc(C(=O)Cn2cnc3ccccc3c2=O)c(C)n1C1CC1 returned Pf growth 48h -3.6%, AmpC inh detg -15.9%, Sm TGR block -14.6%, AmpC no deterg -16.6% and Pf growth 96h 50.9%.
Cc1ccc(C2/C(=C(\O)c3c(C)nc4ccccn34)C(=O)C(=O)N2CCN(C)C)o1 (centres undefined) was read as Pf growth 48h 1.0%, AmpC inh detg -7.2%, Sm TGR block 31.6µM*, AmpC no deterg -7.0%, Pf growth 96h 30.0% and SARS PLP yeast -0.5%.
`CCS(=O)(=O)c1ccc(O)c(NC(=O)c2ccc(S(=O)(=O)N3CCCCCC3)cc2)c1` gave AmpC no deterg -39.3% and SARS PLP yeast 1.1%.

Assay outcomes: PubChem, National Center for Advancing Translational Sciences (NCATS)
